Test results published in PubChem BioAssay (Tox21).
Where “and” joins values, the source holds several entries; their conditions need not be identical. Identical values can stand only once. Inconclusive results are not listed. Where a call stands in place of a potency, no number is given. A structure can be active in one record and inactive in another. Calls of active or inactive are those of the source. The call rests on the fitted dose curve; in most records, active means well fitted cell-killing curve with a large enough effect in the repeat runs; inconclusive means weak or mixed curves; inactive means flat fitted curve, though single readings scatter.

Assay: qHTS RealTime-Glo MT Cell Viability Assay in HepG2 cells - 24 hour (AID 1224867); further: nearly all actives have a fitted effect of over 50% in size
Details: RealTime-Glo luminescence; series mostly up to 76.8 µM
Source text: U.S. Tox21 Program National Center for Advancing Translational Sciences [NCATS] NIH Chemical Genomics Center [NCGC] U.S. Environmental Protection Agency [EPA] National Institutes of Environmental Health Sciences [NIEHS] National Toxicology Program [NTP] U.S. Food and Drug Administration [FDA] Tox21 Assay Overview: Measure of cell viability is critical in the cell-base assay. Analysis of cell viability is necessary for the characterization of cell responses to cytotoxic drugs and environmental stress. A RealTime-Glo MT Cell Viability Assay to monitor cell viability in real time of continues cell culture during 40 hours of compound treatment was used to screen Tox21 10K library compounds in HepG2 cells. The RealTime-Glo MT Cell Viability Assay is a nonlytic, homogeneous, bioluminescent method to measure cell viability in real time using a simple, plate-based method. The assay involves adding NanoLuc luciferase and a cell-permeant prosubstrate to cells in culture. Viable cells reduce the proprietary prosubstrate to generate a substrate for NanoLuc luciferase. This substrate diffuses from cells into the surrounding culture medium, where it is rapidly used by the NanoLuc Enzyme to produce a luminescent signal. The signal correlates with the number of viable cells, making the assay well suited for cytotoxicity studies.
Tox21 Assay Protocol Summary: The mixture of HepG2 cell suspension and reagents were dispensed at 600cells/6 ul/well in 1536-well tissue culture treated black solid bottom plates using a Multidrop dispenser. After the assay plates were incubated at a 37 C/5% CO2 incubator for 5 hours, 23 nL of compounds dissolved in DMSO, positive and negative controls was transferred to the assay plate by a pintool work station. The plates were incubated at 37 C for 40 hours. The luminescence intensity were measured at 0h, 8h, 16h, 24h, 32h and 40h time points using ViewLux plate reader during compound treatment.
Potency means the concentration at half of the fitted maximal effect.

| Structure (SMILES) | Potency |
| --- | --- |
| CC(C)(C)NCC(O)c1cc(O)cc(O)c1 (stereo not given) | inactive |
| CN(C)c1ccc(C(=C2C=CC(=[N+](C)C)C=C2)c2ccccc2)cc1 | 11 µM (active) and 8.49 µM (active) and 7.56 µM (active) |
| Cc1ccc(-c2cc(C(F)(F)F)nn2-c2ccc(S(N)(=O)=O)cc2)cc1 | 48.8 µM (active) and 49 µM (active) |
| Cc1scc2c1N(C(=O)CN1CCN(C)CC1)c1ccccc1NC2=O | inactive |
| CC(C)(C)NC(=O)[C@@H]1CN(Cc2cccnc2)CCN1C[C@@H](O)C[C@@H](Cc1ccccc1)C(=O)N[C@H]1c2ccccc2C[C@H]1O | inactive |
| CCN(CC)C(=S)SSC(=S)N(CC)CC | 436 nM (active) and 398 nM (active) and inactive |
| C=C(C)C1CC=C(C)C(OC(C)=O)C1 (stereo not given) | inactive |
| COc1nc(C)nc(Cl)c1NC1=NCCN1 | inactive |
| C=C(C)C(=O)O | inactive |
| NCCO | inactive |
| CC(=O)CC(=O)Nc1ccc2[nH]c(=O)[nH]c2c1 | inactive |
| CNC1(C)C2CCC(C2)C1(C)C (stereo not given) | inactive |
| CCCCOCCOC(=O)c1ccccc1C(=O)OCCOCCCC | inactive |
| Cc1cccc([N+](=O)[O-])c1C(=O)O | inactive |
| C#CC(C)(CC)OC(=O)c1ccccc1C(=O)O (stereo not given) | inactive |
| CC(C)C(=O)c1c(C(C)C)nn2ccccc12 | inactive |
| COc1ccc(Cc2cnc(N)nc2N)cc1OC | inactive |
| CC1=C(C=O)C(C)(C)CC=C1 | inactive |
| CCCN[C@H]1CCc2nc(N)sc2C1 | inactive |
| CCc1cc(C(C)(C)C)c(O)c(C(C)(C)C)c1 | inactive |

| Structure (SMILES) | Potency |
| --- | --- |
| O=C1CC2(CCCC2)CC(=O)N1CCCCN1CCN(c2ncccn2)CC1 | inactive |
| O=C(O)c1cccc(C(=O)O)c1 | inactive |
| Oc1c(Cl)cc(Cl)cc1Sc1cc(Cl)cc(Cl)c1O | inactive |
| Cc1ccnc2c1NC(=O)c1cccnc1N2C1CC1 | inactive |
| COc1ccc(CCN2CCC(Nc3nc4ccccc4n3Cc3ccc(F)cc3)CC2)cc1 | 17.8 µM (active) and 13.4 µM (active) |
| CC(C)(c1ccccc1)c1ccc(Nc2ccc(C(C)(C)c3ccccc3)cc2)cc1 | inactive |
| C1COC(NC(C2CC2)C2CC2)=N1 | inactive |
| C/C=C/c1ccc(OCC)c(O)c1 | inactive |
| COc1ccc(COC(C)=O)cc1 | inactive |
| c1ccc2c(c1)CCCC2C1=NCCN1 (stereo not given) | inactive |
| O=C1NCC2(CCN(CCc3ccccc3)CC2)O1 | inactive |
| CC(=O)Nc1ccc(C(=O)CCl)cc1 | inactive |
| Nc1ccc2cc3ccccc3cc2c1 | inactive |
| Cc1cc(OCCOCC[N+](C)(C)Cc2ccccc2)ccc1C(C)(C)CC(C)(C)C | 15.4 µM (active) and 10.7 µM (active) |
| CCCCC(CC)COC(=O)CC(C(=O)OCC(CC)CCCC)S(=O)(=O)O (stereo not given) | inactive |
| CC(COc1ccccc1)N(CCCl)Cc1ccccc1 (stereo not given) | inactive |
| O | inactive |
| CCCC(=O)c1ccccc1 | inactive |
| OCCOCCN1CCN(C(c2ccccc2)c2ccc(Cl)cc2)CC1 (stereo not given) | 48.3 µM (active) and inactive |
| NC(=Nc1ccccc1)Nc1ccccc1 | inactive |
